In PubChem BioAssay (Tox21) one finds Potency and max response data, which are given here for 18 compounds.

The structures appear in SMILES notation. “And” between values parts separate entries of the source, which are not always exact repeats. Identical values can stand only once. Inconclusive results are not listed. Some structures have more than one record in an assay (separate samples or runs), and their calls can disagree. The source made the active and inactive calls. The call rests on the fitted dose curve; in most records, active means well fitted curve in the direction sought with a large enough effect in the repeat runs; inconclusive means weak or mixed curves; inactive means no such curve, though single readings can be large; an effect the other way counts as inactive or inconclusive.

Assay [1] is described as follows: qHTS RealTime-Glo MT Cell Viability Assay in HepG2 cells - 40 hour (AID 1224870). Further: nearly all actives have a fitted effect of over 50% in size. Further: potency means the concentration at half of the fitted maximal effect. Put shortly:
(§1)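 Real-time viability: cells seeded at 600 per well together with NanoLuc and cell-permeant prosubstrate, compounds added after 5 h incubation. Luminescence tracked at 0, 8, 16, 24, 32 and 40 h of exposure.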
On the technique in general: In qHTS, concentration-response curves come from the screen itself.

Assay [2] in a line: A CellTox Green Cytotoxicity Assay to monitor cytotoxicity in HEK293 cells - 40 hour (AID 1224871). Further: nearly all actives have a fitted effect of over 45% in size. Further: potency means the concentration at half of the fitted maximal effect. Put shortly:
(§2)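 Tox21 screen in HEK293: membrane-impermeant cyanine dye fluoresces on binding dead-cell DNA; compound pinned 5 h post-seeding, plates held at 37 C, signal read repeatedly through 40 h.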

Assay [3] in a line: qHTS RealTime-Glo MT Cell Viability Assay in HEK293 cells - 16 hour (AID 1224872). Further: nearly all actives have a fitted effect of over 50% in size. Further: potency means the concentration at half of the fitted maximal effect. A digest of the protocol: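 HEK293 cells seeded with NanoLuc/prosubstrate reagent, rested 5 h at 37 C, then dosed and kept at 37 C up to 40 h. Nonlytic real-time luminescence from viable cells read at 0, 8, 16, 24, 32 and 40 h.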
Assay [4] is described as follows: qHTS RealTime-Glo MT Cell Viability Assay in HepG2 cells - 8 hour (AID 1224873). Further: nearly all actives have a fitted effect of over 55% in size. Put shortly:
as §1

Assay [5] can be described thus: qHTS RealTime-Glo MT Cell Viability Assay in HEK293 cells - 40 hour (AID 1224874). Further: nearly all actives have a fitted effect of over 50% in size. Further: potency means the concentration at half of the fitted maximal effect. To be noted: RealTime-Glo luminescence; max response: stronger effect = lower value. Put shortly: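 HEK293 + NanoLuc + prosubstrate, 600 cells/well; 5 h, 37 C/5% CO2; compound 23 nL in DMSO by pintool; 37 C; luminescence read at 0, 8, 16, 24, 32 and 40 h time points.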
A short description of assay [6]: A CellTox Green Cytotoxicity Assay to monitor cytotoxicity in HEK293 cells - 24 hour (AID 1224875). Further: series mostly up to about 77 µM; nearly all actives have a fitted effect of over 45% in size. Put shortly: as §2
A short description of assay [7]: A CellTox Green Cytotoxicity Assay to monitor cytotoxicity in HepG2 cells - 16 hour (AID 1224876). Further: nearly all actives have a fitted effect of over 45% in size. Further: potency means the concentration at half of the fitted maximal effect. A digest of the protocol:
(§3)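 Measurements at 0, 8, 16, 24, 32 and 40 h of treatment captured CellTox Green fluorescence in HepG2 cells that had been co-plated with reagent and preincubated 5 h at 37 C/5% CO2.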

A short description of assay [8]: qHTS RealTime-Glo MT Cell Viability Assay in HepG2 cells - 32 hour (AID 1224877). Further: nearly all actives have a fitted effect of over 55% in size. Further: potency means the concentration at half of the fitted maximal effect. A digest of the protocol: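 HepG2 cells (600/well) were dispensed with RealTime-Glo reagents, incubated 5 h at 37 °C, then treated with compounds in DMSO for up to 40 h. Nonlytic NanoLuc luminescence reflecting viable cells was read at each stated time point.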
Assay [9] in a line: A CellTox Green Cytotoxicity Assay to monitor cytotoxicity in HepG2 cells - 24 hour (AID 1224878). Further: nearly all actives have a fitted effect of over 45% in size. Further: potency means the concentration at half of the fitted maximal effect. A digest of the protocol:
as §3

The nature of assay [10]: A CellTox Green Cytotoxicity Assay to monitor cytotoxicity in HepG2 cells - 40 hour (AID 1224879). Further: nearly all actives have a fitted effect of over 40% in size. Further: potency means the concentration at half of the fitted maximal effect. Put shortly: as §3
On the % scale 0 is the no-effect control and ±100 the full control effect.

Take `C[Si](C)(C)O[Si](C)(C)C`: the Potency result in assay [1], in assay [2], in assay [3], in assay [4], in assay [6] and in assay [7] was “inactive” throughout. For the same compound, the Potency result in [8], in [9] and in [10] was “inactive” in each case. The max response in assay [5] is -0.246% (inactive) and 0.761% (inactive).

Consider `COc1ccc(OC)c(C(O)CNC(=O)CN)c1` (configuration not stated), for which the Potency result in assay [1], in [2], in assay [3], in [4], in [6] and in [7] was “inactive” in each case. Also, the Potency result in assay [8], in [9] and in assay [10] was “inactive” in each case. In addition, the max response in assay [5] is 2.49% (inactive) and 0.0352% (inactive).

Turning to `C[C@]12CCC(=O)C=C1CC[C@@H]1[C@@H]2C(=O)C[C@@]2(C)[C@H]1CC[C@]2(O)C(=O)CO`, the Potency result in [1], in assay [2], in assay [3], in assay [4], in assay [6] and in [7] was “inactive” throughout. The Potency entry in assay [8], in [9] and in assay [10] was “inactive” throughout. Further, the max response in assay [5] was -10% (inactive) and -11.4% (inactive).

Regarding `CCCC(=O)O`, the Potency entry in assay [1], in [2], in assay [3], in assay [4], in assay [6] and in assay [7] was “inactive” each time. Further, the Potency result in assay [8], in [9] and in [10] was “inactive” each time. In [5], the max response is 23.6% (inactive) and 12.6% (inactive).

On to `C=C(C)C(=O)OCCOC(=O)C(=C)C`, for which the Potency result in assay [1], in assay [2], in assay [3], in [4], in assay [6] and in assay [7] was “inactive” in each case. In addition, the Potency entry in assay [8], in [9] and in assay [10] was “inactive” in each case. Besides, the max response in assay [5] was 7.24% (inactive) and -0.024% (inactive).

Regarding `c1ccc(Nc2ccccc2)cc1`, the Potency in assay [1] is 43.6 µM (active) and inactive; in assay [2] it was 19.5 µM (active) and inactive; in assay [3], 17.4 µM (active) and inactive; in assay [5] it was 19.5 µM (active); in [8], 38.9 µM (active) and inactive; in [9], 43.6 µM (active). Besides, the Potency in assay [10] is 34.7 µM (active). The Potency entry in assay [4] and in assay [7] was “inactive” in each case. Also, the max response in [5] was 12.7% (inactive).

Turning to `CCC(C)CO` (configuration not stated), the Potency entry in assay [1], in assay [2], in assay [3], in [4], in [6] and in [8] was “inactive” each time. Further, the Potency was 24.5 µM (active) in assay [5]; “inactive and 38.9 µM (active)” in assay [7]; “inactive and 43.6 µM (active)” in [9]; “inactive and 43.6 µM (active)” in assay [10]. Besides, in [5], the max response is 4.66% (inactive).

Consider `Cc1cccc(C(=O)O)c1`, for which the Potency entry in assay [1], in assay [2], in assay [3], in assay [4], in assay [6] and in assay [7] was “inactive” throughout. The Potency result in [8], in assay [9] and in assay [10] was “inactive” in each case. The max response in [5] is 0.572% (inactive) and -3.52% (inactive).

Turning to `CC(C)=CCCC(C)CCO` (configuration not stated), the Potency entry in assay [1], in [2], in assay [3], in assay [4], in [6] and in assay [7] was “inactive” throughout. In addition, the Potency result in [8], in [9] and in [10] was “inactive” in each case. In assay [5], the max response was -3.95% (inactive) and 4.54% (inactive).

`CCCCC(CC)COP(=O)(OCC(CC)CCCC)OCC(CC)CCCC` (configuration not stated): the Potency entry in assay [1], in assay [2], in [3], in [4], in assay [6] and in assay [7] was “inactive” throughout. The Potency entry in assay [8], in assay [9] and in assay [10] was “inactive” each time. Moreover, the max response in assay [5] is -14.5% (inactive).

In the case of `Cc1cccc([N+](=O)[O-])c1C`, the Potency entry in assay [1], in assay [2], in assay [3], in assay [4], in assay [6] and in assay [7] was “inactive” each time. The Potency entry in [8], in assay [9] and in assay [10] was “inactive” each time. In addition, the max response in [5] was 2.52% (inactive) and -15.5% (inactive).

As to `CC(CCC(=O)O)(c1ccc(O)cc1)c1ccc(O)cc1`, the Potency result in assay [1], in assay [2], in [3], in assay [4], in assay [6] and in assay [7] was “inactive” throughout. Besides, the Potency entry in [8], in [9] and in [10] was “inactive” each time. Further, the max response in assay [5] was -1.02% (inactive) and 0.133% (inactive).

As to `COc1cc([C@@H]2c3cc4c(cc3[C@H](O)[C@H]3COC(=O)[C@H]23)OCO4)cc(OC)c1OC`, the Potency entry in [1], in [2], in assay [3], in [4], in assay [6] and in assay [7] was “inactive” in each case. In addition, the Potency result in [8], in assay [9] and in assay [10] was “inactive” each time. Moreover, the Potency in assay [5] is 0.0489 µM (active).

Turning to `c1ccc2c(c1)c1cccc3ccc4cccc2c4c31`, the Potency entry in [1], in [2], in assay [3], in assay [4], in assay [6] and in [7] was “inactive” throughout. Besides, the Potency entry in assay [8], in [9] and in assay [10] was “inactive” throughout. Moreover, the Potency in assay [5] was 19.5 µM (active). The max response in [5] was -16.2% (inactive).

`Cc1cccc(N(C)C(=S)Oc2ccc3ccccc3c2)c1`: the Potency entry in [1], in assay [2], in assay [3], in [4], in [6] and in assay [7] was “inactive” each time. Further, the Potency entry in assay [8], in assay [9] and in [10] was “inactive” throughout. In addition, the max response in [5] was -21.9% (inactive) and -0.992% (inactive).

Consider `O=C(/C=C/c1ccccc1)OCc1ccccc1`, for which the Potency result in assay [1], in [2], in assay [3], in [4], in assay [6] and in assay [7] was “inactive” in each case. The Potency result in assay [8], in [9] and in assay [10] was “inactive” in each case. Further, the max response in assay [5] was 1.15% (inactive) and -0.532% (inactive).

In the case of `CC(C)OC(=O)C(C)(C)Oc1ccc(C(=O)c2ccc(Cl)cc2)cc1`, the Potency entry in [1], in [2], in [4], in [6], in assay [7] and in assay [8] was “inactive” in each case. In addition, the Potency result in [9] and in [10] was “inactive” throughout. The Potency in assay [3] was 21.9 µM (active) and 16.9 µM (active); in assay [5], 24.5 µM (active) and 19 µM (active).

For the compound `c1cc(N(CC2CO2)CC2CO2)ccc1OCC1CO1` (configuration not stated), the Potency entry in [1], in assay [2], in [3], in assay [4], in assay [6] and in [7] was “inactive” each time. Further, the Potency result in assay [8], in [9] and in assay [10] was “inactive” each time. Moreover, the Potency in assay [5] is 19.5 µM (active) and 15.5 µM (active).
